MCF10A rereplic = inducers of DNA re-replication in MCF 10A breast cells. MCF 10A DNA re-replication, Hoechst nuclear intensity, 48 h. Potency, µM (doses to about 46.1 µM), hits mostly activators. actives 2.9% (n = 350,000); further: nearly all actives have a fitted effect of over 50% in size
SW480 rerep = inducers of DNA re-replication in SW480 colon cancer cells | actives 1.8% (n = 340,000) | Potency, µM (series often up to 46.1 µM), actives largely listed as activators | AID 624297 | SW480 DNA re-replication, Hoechst DNA content imaging, 48 h; further: nearly all actives have a fitted effect of over 55% in size
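Hoechst fluorescence of nuclei (405 nm excitation, 500-530 nm emission) measured by plate-scanning imager after 48 hr compound exposure at 37 C; re-replication scored as increased number of nuclei with elevated intensity.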
KB-V1 cytotox = kills drug-selected multidrug resistant KB-V1 cells | KB-V1 MDR cells viability, CellTiter-Glo, 72 h | Potency, µM (titrated, usually from 46.1 µM), most hits filed as cytotoxic | actives 3.4% (n = 400,000) | AID 1347076; further: nearly all actives have a fitted effect of over 60% in size
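qHTS viability screen in drug-selected KB-V1 MDR cells: 72 h compound treatment at 37 degrees C, ATP luminescence end point.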
IL1B secr inh = inflammasome signaling inhibition, IL-1 beta readout. THP-1 LPS/ATP IL-1B secretion, AlphaLISA, 16 h; active compounds read low. activity change, % at 57.5 µM. actives 4.7% (n = 360,000). AID 743279; in the data active means activity change below about -50%; inconclusive means mostly about -30% to -49%
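Secreted IL-1B measured by AlphaLISA bead assay after 16 h compound exposure of THP-1 cells; compounds (final up to 57.5 uM) added 1 h before LPS (250 ng/mL) and ATP (1.25 mM) stimulation; lower signal means less secretion.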
KB-3-1 cytotox = kills parental KB-3-1 adenocarcinoma cells; AID 1347075; KB-3-1 viability, CellTiter-Glo ATP luminescence, 72 h; actives 1.4% (n = 400,000); Potency, µM (doses to about 46.1 µM), hits mostly cytotoxic; further: nearly all actives have a fitted effect of over 60% in size
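Multi-concentration cytotoxicity screen in KB-3-1 cells grown in DMEM lacking phenol red with 10% FBS. After 72 h at 37 °C with compound, ATP-dependent luminescence was recorded.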
Hits are given with their value; - = inactive; ? = inconclusive; . = no result shown; ! = not active in a repeat; [ ] = remark or other dose. The list is not random: actives were taken first. Their share in the collection is about 9.9%. Unless noted, the call rests on the fitted dose curve; in most records, active means well fitted curve in the direction sought with a large enough effect; inconclusive means small, poorly fitted or top-dose-only effect, or another doubt; inactive means no such curve, though single readings can be large; an effect the other way counts as inactive or inconclusive.

SMILES | MCF10A rereplic | SW480 rerep | KB-V1 cytotox | IL1B secr inh | KB-3-1 cytotox
CCOC(=O)c1ccc(-c2c(-c3ccccc3OC)sc3ccc(OC)cc23)cc1F | ? | ? | - | - | -
CC(C)CN1C(=O)CSCC1(C)C(=O)NC(C)C (stereo not given) | . | . | - | -67.9 | -
O=c1cc(-c2ccccc2)nc(SCc2ccc(F)cc2)[nH]1 | - | - | - | - | -
CCOC(=O)c1sc(Nc2nc3c(OC)cccc3s2)cc1C | 23µM | ? | ? | ? | -
COc1ccccc1CNC(=O)C(=O)NCC(c1cccs1)S(=O)(=O)c1ccc(F)cc1 (stereo not given) | . | . | ? | . | -
COCCNc1oc(-c2cccs2)nc1S(=O)(=O)c1ccc(C)cc1 | - | - | ? | - | -
Cc1c(C(=O)NNC(=O)c2ccccc2O)oc2ccccc12 | . | . | - | - | -
COc1ccc(CCNC(=S)Nc2ccc(OC)cc2)cc1 | - | - | - | - | -
CC(C)N(Cc1nc(-c2ccccc2)no1)C(=O)CN1C(=O)c2ccccc2C1=O | - | - | 10µM | - | -
C=CCN(c1ccccc1)S(=O)(=O)c1cccc(C(=O)NCC(c2ccc(OC)cc2)N2CCCCC2)c1 (stereo not given) | ? | ? | ? | -65.8 | ?
CCOC(=O)c1cc(S(=O)(=O)NCc2cccc(Cl)c2)[nH]n1 | . | . | ? | . | -
CCC(=O)N(Cc1ccc(C)cc1)Cc1cc2cc3c(cc2[nH]c1=O)OCO3 | - | - | 11.6µM | - | -
CCN1CCN(S(=O)(=O)c2ccc(Cl)c(C(=O)N(C)C(c3ccccc3)c3ccccc3)c2)CC1 | - | - | - | -75.4 | -
COC1=CC(=O)C(C2CC(=O)c3c(O)cc(O)cc3O2)=CC1=O (stereo not given) | - | ? | ? | -97 | -
CC(C)c1ccc(NC(=O)c2ccc3oc(=O)c(S(=O)(=O)c4ccc(F)cc4)cc3c2)cc1 | . | . | - | . | -
COc1cc2c(NC3CCN(C)CC3)nc(N3CCN(C)CC3)nc2cc1OCCCN(C)C | . | . | - | . | ?
O=C(COc1ccccc1)NCCc1csc(-c2ccc(Cl)cc2)n1 | . | . | - | . | -
Cc1ccc(S(=O)(=O)N2C[C@H]3N(C(=O)OC(C)C)N(C(=O)OC(C)C)C[C@H](OC(=O)Nc4cccs4)[C@@]3(O)C2)cc1 | . | . | - | -80 | -
CCC1CCCCN1C(=O)c1cc(COc2ccc(-n3cncn3)cc2)on1 (stereo not given) | - | - | 13µM | - | 18.4µM
COc1cccc(NC(=O)C2CCC(CNS(=O)(=O)c3ccc4c(c3)CCCC(=O)N4)CC2)c1 (stereo not given) | . | . | - | . | -
Cc1cc(C)c2ccccc2n1 | . | . | - | . | -
Cc1ccc(C(NC(=O)N2CCCCC2)=C(Cl)Cl)cc1F | 16µM | 6.5µM | - | -71 | -
O=C(CSc1ncnc2sc3c(c12)CCCC3)c1ccco1 | ? | - | ? | - | -
CCCN1C(=O)C(=O)c2cc(C)ccc21 | - | 6.5µM | 8.2µM | - | 6.5µM
COc1ccccc1NC(=O)CN1CCN(c2ccccc2)CC1 | - | - | - | - | -
SMILES | MCF10A rereplic | SW480 rerep | KB-V1 cytotox | IL1B secr inh | KB-3-1 cytotox
Cc1cc2c(n1-c1ccc(Cl)cc1)CC(C)(C)CC2=O | - | - | 13µM | - | -
O=C(c1ccc(C(=O)N2CCCc3ccccc32)s1)N1CCCc2ccccc21 | - | - | - | -52 | ?
O=C(O)c1cccc(N/N=C/c2ccc(F)c(F)c2)c1 | - | - | - | - | -
COCCOC(=O)C(C#N)c1nc2ccccc2nc1N1CCN(Cc2ccccc2)CC1 (stereo not given) | - | - | - | - | -
Cc1[nH]c(C)c(S(=O)(=O)NCCc2ccc(S(N)(=O)=O)cc2)c1C(=O)N1CCCC1 | - | - | - | - | -
COc1ccc(NC(=S)N(CCN2CCOCC2)Cc2cc3cc4c(cc3[nH]c2=O)OCCO4)cc1 | - | ? | - | -61.0 | -
COc1ccc(-n2cnnc2SCC(=O)Nc2cccnc2Cl)cc1 | - | - | - | - | -
COCCSc1ccccc1C(=O)NCc1cccnc1 | - | - | ? | -76 | -
CC(O)CNCCNCc1c(OCc2ccccc2)ccc2ccccc12 (stereo not given) | ? | - | - | -86.8 | -
Cn1c(CS(=O)Cc2c(Cl)cccc2Cl)nnc1SCc1c(Cl)cccc1Cl (stereo not given) | - | - | 5.8µM | - | -
Cc1oc(-c2ccc(Cl)cc2)nc1CSCC(=O)NCCCN1CCOCC1 | ? | - | 16µM | - | -
CC1=CSC2=NC(=O)/C(=C\c3cccn3-c3ccccc3)C(=N)N12 | - | - | ? | - | -
CCN(CC)S(=O)(=O)c1ccc(C(O)=C(C#N)c2nc3ccccc3n2C)cc1 | ? | - | - | -72 | ?
COc1ccc2nc(SCC(=O)Nc3ccccc3C)[nH]c2c1 | - | - | 15µM | - | -
Cc1ccc(SCCNC(=S)Nc2cc(C)ccc2C)cc1 | ? | - | ? | - | -
CN1/C(=C\C(=O)C(F)F)C(C)(C)c2ccccc21 | - | - | - | - | -
CC(C)C1CC(C(F)(F)F)n2nc(C(=O)O)cc2N1 (stereo not given) | - | - | - | - | -
O=C(Nc1ccc(-c2nc3ccccc3o2)cc1)C1CCCO1 (stereo not given) | - | - | 10µM | - | ?
Cc1cc(C)nc(NS(=O)(=O)c2ccc(NC(=O)c3ccccc3[N+](=O)[O-])cc2)n1 | - | - | - | - | -
Cc1n[nH]c(C)c1CCCOc1ccccc1 | - | - | - | - | -
COc1ccc(N(Cc2cc3ccccc3[nH]c2=O)S(C)(=O)=O)cc1 | - | - | 16µM | - | -
O=S(=O)(c1ccc2[nH]c3c(c2c1)CCCCC3)N1CCN(c2ccccc2)CC1 | . | . | ? | . | -
O=C(c1cc2ccccc2[nH]1)N(Cc1cccnc1)CC1CCCN(C2CCCCC2)C1 (stereo not given) | ? | ? | - | - | -
COc1ccccc1C(C)NCC(=O)NC(=O)NCc1ccco1 (stereo not given) | - | - | ? | - | -
O=C(CN(c1ccc2c(c1)OCCO2)S(=O)(=O)c1ccccc1)NCc1ccc(Cl)cc1 | ? | - | 3.7µM | - | -
Cc1ccc(NC(=O)Nc2c(Cl)cccc2Cl)cn1 | ? | ? | ? | - | -
O=[N+]([O-])c1ccccc1OCCCOc1cccc2cccnc12 | - | - | - | - | -
CCSc1nnc(NC(=O)c2ccccc2C)s1 | - | - | ? | - | -
Cc1ccc(-n2ncc(C(=O)Nc3cc(Cl)cc(Cl)c3)c2C2CCNCC2)cc1C | ? | 4.61µM | - | - | -
Oc1[nH]c2ccccc2c1N=NC(=S)NCC1CCCO1 (stereo not given) | - | - | 12µM | ? | -
